From the supplement of paper PMC6555819

The sequences below were run on VDR:RXRa (NR concentration 270 nM, RXRa partner concentration 90 nM) (assay: PBM binding z-score (relative to random genomic background probes); higher = stronger binding; sequences stand for … in GC…GCGATTGACAGCGTAGAATGAAGG).
Method: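 Protein-binding microarray (Agilent 4x180K custom design, double-stranded 60-nt probes: 5' GC cap, 34-nt variable region, 24-nt constant primer region; full probe sequence given). Purified or IVT nuclear receptor:RXRα heterodimers (3:1 NR:RXRα, mostly 270:90 nM) or homodimers were incubated for 1 h in PBS with 2% milk and no ligand, then detected with Alexa488 antibodies. Fluorescence from o1-orientation probes (~5 replicates averaged) was converted to z-scores against 500 random hg19 background probes. Variable regions are seed direct-repeat (DR0–DR5) sites, all their single-nucleotide variants and half-site ablations.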

Question: How did the PBM binding z-score turn out when ACCAGCAGGCCAAGGGTCACTCAAGATTAGTCCG was run?
Answer: The PBM binding z-score was 2.47.

Question: How did the PBM binding z-score turn out when CCTGCTAGGTCATGGTCAGGTAATCTACAGTATG was run?
Answer: The PBM binding z-score was 1.76.

Question: TAGCCTAGGTCATTCAGGGGCCAGAATAGAAAGC was tested. Which PBM binding z-score did it give?
Answer: Its PBM binding z-score is 3.17.

Question: How did the PBM binding z-score turn out when TCTCGGAGGACACGAAGGTCAGCGCTTTCCAGAG was run?
Answer: Its PBM binding z-score is 2.35.

Question: How did the PBM binding z-score turn out when CAAACTAGGTCACGAGGTCAAAGTCCGCTTCCCG was run?
Answer: Its PBM binding z-score is 6.42.

Question: How did the PBM binding z-score turn out when CAAACTAGGTCAAAGGACAGTGAAAGGCGACGTA was run?
Answer: The PBM binding z-score was 1.53.

Question: Which PBM binding z-score does the source give for CCGAGTAGGTTACGACGGGGCATTCAGTGCGAAT here?
Answer: The PBM binding z-score was 1.49.

Question: For ATATTTAGGTTAGGGTCATTCAGAAAGTAGGGAA, which PBM binding z-score is on record?
Answer: Its PBM binding z-score is 4.6.

Question: CTAACTAGGTCACGAAAGGTCAAAGTCGAATGAC was tested. Which PBM binding z-score did it give?
Answer: Its PBM binding z-score is 6.76.

Question: With CCTCGGAGGACAACCGGAGGTCAGAGCTGCCAGA as the sequence, how does the PBM binding z-score read?
Answer: The PBM binding z-score was 1.9.

Question: Which PBM binding z-score does the source give for ATATGTAGGTTAGGGTCACTCAGAAAGTAGGGAA here?
Answer: The PBM binding z-score was 3.98.

Question: CCTAGTTGGCCAAGGTCACACACGCTATAGGTAC was tested. Which PBM binding z-score did it give?
Answer: The PBM binding z-score was 4.02.

Question: Which PBM binding z-score does the source give for CAAACTAGGTCAAGGTCAAATTCGGTTTGTGCCA here?
Answer: Its PBM binding z-score is 5.06.

Question: For CAAACTAGGTCACCGGAAGGTCAAAGTTCGCATG, which PBM binding z-score is on record?
Answer: The PBM binding z-score was 6.38.

Question: For TAGCCTAGGTCCTTCAGGGGCCAGTATAGAAAGC, which PBM binding z-score is on record?
Answer: The PBM binding z-score was -0.708.

Question: With ACTAGGAGGACAAAGGTCAGAGCTACGCCAGTGA as the sequence, how does the PBM binding z-score read?
Answer: Its PBM binding z-score is 3.45.

Question: For ATATGTAGGTTAGGGTCGTTCAGAAAGTAGGGAA, which PBM binding z-score is on record?
Answer: Its PBM binding z-score is 2.57.

Question: With GGAACGGGGGCAAGTTGATAGCAGAGTTTGATGG as the sequence, how does the PBM binding z-score read?
Answer: Its PBM binding z-score is 3.44.

Question: For TCGAGTAGGTTCCGGGGGCATTCAGGGATGAAGA, which PBM binding z-score is on record?
Answer: The PBM binding z-score was 2.54.

Question: How did the PBM binding z-score turn out when TCGAGTAGGTTACGGGGGCATTCAGGGATGAAGA was run?
Answer: The PBM binding z-score was 4.

Question: For CCTAGTTGGTCAAGGTAACACACGCTATAGGTAC, which PBM binding z-score is on record?
Answer: Its PBM binding z-score is 0.707.

Question: How did the PBM binding z-score turn out when CAAACTAGGTCAAAGGTCAAACTCGAGCCAACCA was run?
Answer: Its PBM binding z-score is 6.96.

Question: CGAACTAGGCCAAAGGACAGTGAAAGGCGACGTA was tested. Which PBM binding z-score did it give?
Answer: Its PBM binding z-score is -0.722.

Question: For ATACGTAGGTTACATCCGGGTCATTCAGGCTATG, which PBM binding z-score is on record?
Answer: The PBM binding z-score was 4.16.

Question: With ATCGAAAGGTCGACGAGGTGAGTATGCACCGTTT as the sequence, how does the PBM binding z-score read?
Answer: Its PBM binding z-score is 5.27.

Question: CAAACTAGGTCACGAAAGGTCAAATTCGAATGAC was tested. Which PBM binding z-score did it give?
Answer: The PBM binding z-score was 6.93.

Question: With CGTCTAAGGTCAAAGGTCAGTGAAGAGATGACGG as the sequence, how does the PBM binding z-score read?
Answer: Its PBM binding z-score is 6.78.

Question: CATACAGGGTCATCTAGGCCAGAGTAGGGACGGC was tested. Which PBM binding z-score did it give?
Answer: Its PBM binding z-score is 5.26.

Question: CTATGTAGTTTAAGGGGGTCATTCAGTTTGAAAG was tested. Which PBM binding z-score did it give?
Answer: The PBM binding z-score was 6.94.

Question: For CCCCGGAGGACAGAAGGTCAGAGCTGTCCGCTTT, which PBM binding z-score is on record?
Answer: The PBM binding z-score was 0.723.

Question: With TCTTATAGATCAATAGAGGTTAAGAAAGTGCGCT as the sequence, how does the PBM binding z-score read?
Answer: The PBM binding z-score was 2.03.

Question: For CAAACTAGGCCAAGGTCAAAGTCGGTTTGTGCCA, which PBM binding z-score is on record?
Answer: Its PBM binding z-score is 4.19.

Question: For CCTTACGGGTCACTGACAGGTCATAGCATTTGGA, which PBM binding z-score is on record?
Answer: Its PBM binding z-score is 5.38.

Question: How did the PBM binding z-score turn out when CAAACTAGGTCACGAAAGGTCAAAGCCGAATGAC was run?
Answer: Its PBM binding z-score is 6.5.

Question: Which PBM binding z-score does the source give for CCTACTGGGCCAATGTCATTGATCAGTCAAAGCA here?
Answer: The PBM binding z-score was -0.366.

Question: How did the PBM binding z-score turn out when CGAACTAGGTCACCAGGACCGTGAAGAGGTTGGA was run?
Answer: The PBM binding z-score was 2.4.

Question: How did the PBM binding z-score turn out when CCTACTGGGCCATTCAGAGGACATTGATCATATG was run?
Answer: Its PBM binding z-score is -0.347.

Question: How did the PBM binding z-score turn out when GATACACGGTCAAGGCCAGAGTACGCGTATTGAT was run?
Answer: Its PBM binding z-score is -0.0304.

Question: For ATATGTAGGTGAGGGTCATTCAGAAAGTAGGGAA, which PBM binding z-score is on record?
Answer: The PBM binding z-score was 3.42.

Question: Which PBM binding z-score does the source give for CGAACTAGGTCACAAGGACAGTGAAGAGGTTGGA here?
Answer: The PBM binding z-score was 1.83.
